Source: PubChem
ER stress surv = ER stress cell death inhibition; CSM14.1 thapsigargin ER stress survival, ATP luminescence; 48,000 compounds, 0.33% hits; relative survival (cellular ATP), % at 15 µg/mL (by protocol);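 active means survival measured by cellular ATP above 50% at 15 µg/ml in the first screen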;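 further: cell death triggered by about 15 µM thapsigargin; ATP read 24 h after thapsigargin was added; plate controls were thapsigargin with DMSO for no effect and DMSO without thapsigargin for full effect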
Numbers without * were called inactive. The entries come from a sample that favours hits as a whole.

SMILES	ER stress surv
c1ccc(Oc2cccc(CN3CCN(Cc4ccccn4)CC3)c2)cc1	-2
CN(C)c1ccc(C2Nc3ccc(C(=O)c4ccccc4)cc3NC3=C2C(=O)CCC3)cc1 (stereo not given)	97*
O=C(Nc1cccc2nsnc12)c1ccc(Cl)cc1Cl	7
COc1ccc(C2CC(=O)C3=C(C2)Nc2ccccc2NC3c2c(Cl)cccc2Cl)cc1 (stereo not given)	2
O=C(C1CN(S(=O)(=O)c2ccccc2)CCN1S(=O)(=O)c1ccccc1)N1CCCCC1 (stereo not given)	5
CC(C)(C)C1CCc2c(sc3ncn(N)c(=N)c23)C1 (stereo not given)	-28
O=C1c2cccc3cccc(c23)C(=O)N1Oc1ccc([N+](=O)[O-])cc1[N+](=O)[O-]	9
CC1CC(Nc2ccccc2)c2ccccc2N1C(=O)c1cccc(Br)c1 (stereo not given)	6
COc1ccc(C2CC(=O)C3=C(C2)Nc2ccccc2NC3c2ccc(C)c([N+](=O)[O-])c2)cc1OC (stereo not given)	4
COc1ccc(-c2nc(-c3ccc(O)cc3)[nH]c2-c2ccc(OC)cc2)cc1	-10
COc1ccc(CCNC(=O)CN(c2ccc(C)cc2)S(=O)(=O)c2ccccc2)cc1OC	8
CCOC(=O)N1CCN(C(c2ccccc2)c2ccccc2)CC1	4
COc1ccc(Br)cc1CN1CCN(C(=O)c2ccc(-c3ccccc3)cc2)CC1	98*
COc1cccc(-n2c(O)c(/C=C3\C(C)=Nc4ccccc43)c(=O)[nH]c2=O)c1	-5
Cc1cc(/C=C2\C(=O)NC(=S)N(c3ccccc3)C2=O)c(C)n1-c1cccnc1	-3
COP(=O)(OC)C(Nc1cc(Cl)cc(Cl)c1)c1cccc(O)c1 (stereo not given)	-3
Cc1cccc(C)c1-n1c(C)cc(/C=N/NC(=O)c2ccncc2)c1C	5
CCOc1ccc(C(=O)Nc2ccc(C)cc2[N+](=O)[O-])cc1Br	-1
COc1cc(OC)c(OC)cc1CN1CCN(C(=O)c2ccc(OC)c(OC)c2)CC1	2
COc1ccc(NC(=O)c2c(C)c(-c3ccc(C)cc3)nc3ccccc23)c(OC)c1	68*
Cc1cccc(NC(=O)Cc2ccccc2)c1	-6
O=C1CC(c2ccccc2)CC2=C1C(c1ccccc1Cl)Nc1ccccc1N2 (stereo not given)	-5
COc1ccccc1C1Nc2ccccc2NC2=C1C(=O)CC(c1ccccc1)C2 (stereo not given)	0
CCOc1ccc(S(=O)(=O)N(CC(=O)Nc2ccccc2OCC)c2ccc(C)cc2)cc1	66*
COc1ccc(C2CC(=O)C3=C(C2)Nc2ccccc2NC3c2ccc(C(F)(F)F)cc2)cc1 (stereo not given)	2
SMILES	ER stress surv
CC1(C)CC(=O)C2=C(C1)Nc1ccccc1NC2c1ccc(-c2ccccc2)cc1 (stereo not given)	121*
CCN1C(=O)c2cccc3c(NC(=O)c4ccc(S(=O)(=O)N5CCCCCC5)cc4)ccc1c23	96*
COc1ccc(/C(N)=N/OC(=O)c2ccc(C(C)(C)C)cc2)cc1OC	-3
O=C1S/C(=C\c2ccc(-c3ccc([N+](=O)[O-])cc3)o2)C(=O)N1c1ccccc1	-2
CCCOC(=O)C1=C(C)NC2=C(C(=O)CC(c3ccc(OC)cc3)C2)C1c1ccc(OCc2ccccc2)c(OC)c1 (stereo not given)	6
Clc1ccccc1-c1noc(C23CC4CC(CC(C4)C2)C3)n1	6
NC1=NC(=O)C(CC(=O)Nc2ccc(Cl)cc2)S1 (stereo not given)	11
CCOc1ccccc1NC(=O)CN(c1ccc(C)cc1)S(=O)(=O)c1ccc(SC)cc1	5
C=CCc1cccc(/C=N/NC(=O)c2cc(C)[nH]n2)c1O	-6
O=C(C1CCCO1)N1CCN(c2cccc(Cl)c2)CC1 (stereo not given)	-4
O=C1CCCC2=C1C(c1cccs1)Nc1ccc(C(=O)c3ccccc3)cc1N2 (stereo not given)	-2
Cc1ccc(C(=O)N/C(=C/c2cccs2)c2nc3ccccc3[nH]2)cc1	62*
CCc1cc(C)cc(OCCOc2cccc(/C=C3/SC(=S)N(C)C3=O)c2)c1	3
Nc1ccc2nc(SCC(=O)Nc3cccc(C(F)(F)F)c3)sc2c1	6
Cc1ccc(C2Nc3ccccc3NC3=C2C(=O)CC(c2ccc(Cl)cc2)C3)cc1[N+](=O)[O-] (stereo not given)	7
CCOC(=O)CCC(NC(=O)c1ccc(Cl)cc1)C(=O)OCC (stereo not given)	-3
O=C(O)C1C2C=CC(O2)C1C(=O)N1CCN(C(c2ccccc2)c2ccccc2)CC1 (stereo not given)	-3
CCCCOC(=O)C1=C(C)NC2=C(C(=O)CC(c3ccccc3)C2)C1c1ccco1 (stereo not given)	68*
CCC(=O)N1c2ccccc2NC2=C(C(=O)CC(c3ccccc3)C2)C1c1cccnc1 (stereo not given)	3
O=C(O)CCN1C(=O)/C(=C/c2ccccc2Cl)SC1=S	16
COc1ccccc1CNC(=O)c1ccc(C)cc1	6
O=C(c1ccc(F)cc1)N1CCN(Cc2ccc(Cl)cc2)CC1	6
O=C1CC(c2ccccc2)CC2=C1C(c1cccnc1)N(C(=O)c1ccccc1)c1ccccc1N2 (stereo not given)	79*
COc1cccc(/C=c2\sc3nc4ccccc4n3c2=O)c1OC	5
CCCCOc1ccccc1C1Nc2ccccc2NC2=C1C(=O)CC(c1ccccc1)C2 (stereo not given)	53*
SMILES	ER stress surv
O=C1CC(c2ccccc2)CC2=C1C(c1ccco1)Nc1ccccc1N2 (stereo not given)	2
O=C1CC(c2ccccc2)CC2=C1C(c1cccc(Cl)c1Cl)Nc1ccccc1N2 (stereo not given)	-1
O=C1CCCC2=C1C(c1ccc([N+](=O)[O-])cc1)Nc1ccc(C(=O)c3ccccc3)cc1N2 (stereo not given)	121*
CC(=O)NC(c1ccc2c(c1)OCO2)c1ccc2cccnc2c1O (stereo not given)	77*
C=CCc1ccccc1OCCSc1nc2ccc(N)cc2s1	-7
C(=N\Nc1nc(N2CCOCC2)nc(N2CCOCC2)n1)/c1ccccc1OCc1ccccc1	12
CCOc1ccc(N2C(=O)NC(=O)/C(=C\C3C(=O)N(c4ccccc4)N=C3C)C2=O)cc1 (stereo not given)	-2
COc1ccc(C(=O)N2CCN(Cc3ccccc3)CC2)c(OC)c1	-2
COc1ccccc1N1C(=O)/C(=C/c2c(Cl)cccc2Cl)SC1=S	-5
CCN1C(=O)c2cccc3c(NC(=O)c4ccc(Oc5ccccc5)cc4)ccc1c23	9
O=C1C=C(Nc2ccccc2C(=O)O)CC(c2ccccc2)C1 (stereo not given)	12
Cn1c(=O)cc2c3c(c(N)ccc31)C(=O)c1ccccc1-2	-7
CCN(CC)C(=O)c1ccc(CN(c2ccc(OC)cc2)S(=O)(=O)c2ccccc2)cc1	124*
Cc1ccc(C(=O)Nc2ccc(S(=O)(=O)N3CCCC3)cc2)cc1	0
CC1CC(Nc2ccccc2)c2ccccc2N1C(=O)/C=C/c1ccco1 (stereo not given)	51*
O=C(COc1ccc2ccccc2c1)Nc1ccc(Cl)c(Cl)c1	0
CCC(=O)N1c2ccccc2NC2=C(C(=O)CC(C)(C)C2)C1c1ccc(C#N)cc1 (stereo not given)	-3
COCCOC(=O)c1c(C)oc2ccc(OCc3ccccc3Br)cc12	-1
CCn1c2ccccc2c2cc(CN3CCN(C(=O)c4ccc([N+](=O)[O-])cc4)CC3)ccc21	91*
O=C(Nc1ccc([N+](=O)[O-])c(NC(=O)c2cccs2)c1)c1cccs1	1
